Experimental data: PubChem BioAssay
Where “and” joins values, the source holds several entries; their conditions need not be identical. Equal values may be shown once. Calls of active or inactive are those of the source. Cut-off read from the data, not from the text of the source, unless noted: active = inhibition above about 80%; inactive = the rest.

Assays:
[1] = CRL2098 osteosarcoma cell growth inhibition, synergistic combos for chromothripsis tumors, BGB or cisplatin IC20 combos (AID 1671454); conditions: CRL2098 osteosarcoma cells, drug combinations, stronger effect = higher value;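 note: cells exposed for 96 h before readout; 0% = vehicle DMSO and 100% = killing by high DMSO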
[2] = HD-MB03 medulloblastoma cell growth inhibition, synergistic combos for chromothripsis tumors, BGB or cisplatin IC20 combos (AID 1671455; in the data active = inhibition above about 83%;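 note: 0% = vehicle DMSO and 100% = high DMSO as cytotoxic control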); conditions: HD-MB03 medulloblastoma cells, stronger effect = higher value
[3] = UWB1.289 ovarian carcinoma cell growth inhibition, synergistic combos for chromothripsis tumors, BGB or cisplatin combos (AID 1671456); conditions: UWB1.289 ovarian carcinoma cells, stronger effect = higher value;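 note: cells exposed to compound for four days; 0% = vehicle DMSO and 100% = killing by high DMSO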
[4] = LFS_MB_2R medulloblastoma cell growth inhibition, synergistic combos for chromothripsis tumors, cisplatin combos (AID 1671457); conditions: LFS_MB_2R medulloblastoma cells, stronger effect = higher value;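 note: cells exposed to compound for four days before readout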
[5] = MDA-MB-436 breast carcinoma cell growth inhibition, synergistic combos for chromothripsis tumors, BGB or cisplatin combos (AID 1671458; call rule not given here;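 note: cells exposed for 96 hours; 0% = vehicle DMSO and 100% = killing by high DMSO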); conditions: MDA-MB-436 breast carcinoma growth inhibition, drug combinations, stronger effect = higher value
[6] = UWB1.289_BRCA1 ovarian cancer growth, cell-based, BGB or cisplatin combinations (AID 1671459); conditions: UWB1.289 BRCA1 ovarian carcinoma, drug combinations, stronger effect = higher value
[7] = human astrocyte viability loss, single and combined drugs, cytotoxicity control for chromothriptic childhood tumor combination screen, cell-based, BGB or cisplatin IC20 combos (AID 1671460); conditions: Human astrocytes, drug combinations, stronger effect = higher value;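 note: cells exposed to compounds for 96 hours before viability readout; 0% = vehicle and 100% = killing control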
[8] = growth inhibition of BT084 medulloblastoma cells, cell-based, ICGC_MB145, cisplatin and BGB IC40 combos (AID 1671461); conditions: drug combinations, stronger effect = higher value;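 note: cells exposed to drugs for 96 hours; 0% = vehicle DMSO and 100% = high DMSO full killing control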
[9] = growth inhibition of RCMB18 medulloblastoma cells, cell-based, cisplatin and BGB IC40 combos (AID 1671462); conditions: stronger effect = higher value;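 note: cells exposed to compound for four days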
[10] = growth inhibition of CRL1545 osteosarcoma cells, cell-based, cisplatin and BGB IC20 combos (AID 1671464); conditions: stronger effect = higher value;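 note: cells exposed to compound for 96 hours before readout; 0% = vehicle DMSO and 100% = high DMSO killing control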
[11] = circadian clock period modulators, cell-based, LOPAC library, luminescence reporter (AID 2774; call rule not given here;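 note: values are relative to mean of DMSO wells on each plate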); conditions: circadian reporter cells, at 7 µM, actives lie on both sides
[12] = LFS_MB_P medulloblastoma growth inhibition, cell-based, chromothripsis tumors, cisplatin or BGB combos (AID 1671449); conditions: LFS_MB_P medulloblastoma cells;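 note: cells exposed for 96 hours; 0% = vehicle DMSO and 100% = killing by high DMSO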
[13] = HDN33 neuroblastoma growth inhibition, cell-based, chromothripsis tumors, cisplatin or BGB combos (AID 1671450); conditions: HDN33 neuroblastoma cells, stronger effect = higher value;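 note: cells exposed to compound for four days; 0% = vehicle DMSO and 100% = cell killing by high DMSO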
[14] = ICB984 medulloblastoma cell growth inhibition, synergistic combos for chromothripsis tumors, cisplatin or BGB combos (AID 1671451; call rule not given here;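 note: cells exposed for 96 hours before readout; 0% = vehicle DMSO and 100% = killing by high DMSO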); conditions: ICB984 medulloblastoma cells, drug combinations, stronger effect = higher value
[15] = LFS_MB_1R medulloblastoma cell growth inhibition, synergistic combos for chromothripsis tumors, cisplatin or BGB combos (AID 1671452); conditions: LFS_MB_1R medulloblastoma cells, stronger effect = higher value;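 note: cells exposed for 96 hours before readout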
[16] = HTB85 osteosarcoma cell growth inhibition, synergistic combos for chromothripsis tumors, BGB or cisplatin IC20 combos (AID 1671453); conditions: HTB85 osteosarcoma cells, drug combinations, stronger effect = higher value;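 note: cells exposed for 96 hours before readout; 0% = vehicle DMSO and 100% = high DMSO killing control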
[17] = measured here: combination with BGB at IC20, at 0.5 µM
[18] = measured here: combination with cisplatin at IC20, at 0.5 µM
[19] = measured here: combo with BGB at IC20, at 0.5 µM
[20] = measured here: combo with cisplatin at IC20, at 0.5 µM
[21] = measured here: inhibition with BGB combination, at 0.05 µM
[22] = measured here: inhibition with cisplatin combination, at 0.05 µM
[23] = measured here: combination with cisplatin, at 0.5 µM
[24] = measured here: combination with cisplatin, at 5 µM
[25] = measured here: BGB combination, at 0.5 µM
[26] = measured here: BGB combination, at 5 µM
[27] = measured here: cisplatin combination, at 0.5 µM
[28] = measured here: cisplatin combination, at 5 µM
[29] = BGB combination, concentration series, at 5 µM
[30] = cisplatin combination, concentration series, at 5 µM
[31] = measured here: combo with BGB IC20, at 0.5 µM
[32] = measured here: combo with cisplatin IC20, at 0.5 µM
[33] = cisplatin combination, at 0.5 µM
[34] = measured here: BGB IC40 combination 0.05 uM, at 0.05 µM
[35] = measured here: BGB IC40 combination, at 0.05 µM
[36] = measured here: with BGB IC20 combination, at 0.5 µM
[37] = measured here: with cisplatin IC20 combination, at 0.5 µM
[38] = measured here: combination with BGB IC40, at 0.05 µM

With `COc1cc(C2c3cc4c(cc3C(O)C3COC(=O)C23)OCO4)cc(OC)c1OC` (configuration not stated) the inhibition ([1]; at 0.5 µM) was 38.6% (inactive), the inhibition [1, 17] was 34.3% and the inhibition [1, 18] was 46.2%. For the same compound, the inhibition ([2]; at 0.5 µM) was 83.8% (active), the inhibition [2, 19] was 82.3% and the inhibition [2, 20] was 76.1%. For the same compound, the inhibition ([3]; at 0.5 µM) was 44.8% (inactive), the inhibition [3, 21] was 11.9% and the inhibition [3, 22] was 39.3%. The inhibition ([4]; at 0.5 µM) was 33.5% (inactive), the inhibition [4, 23] was 48.6% and the inhibition [4, 24] was 47.1%. For the same compound, the inhibition ([5]; at 0.5 µM) was 69.7% (inactive), the inhibition [5, 25] was 58.4% and the inhibition [5, 26] was 53.6%. For the same compound, the inhibition [5, 27] was 72.1%, the inhibition [5, 28] was 74.9% and the inhibition [6, 29] was 71.3%. The inhibition ([6]; at 0.5 µM) was 57.4% (inactive), the inhibition [6, 30] was 70.5% and the inhibition ([7]; at 0.5 µM) was 85.4% (active). The inhibition [7, 31] was 85.6%, the inhibition [7, 32] was 76.9% and the inhibition ([8]; at 0.5 µM) was 45.2% (inactive). It also gave an inhibition [8, 33] of 43.7%, an inhibition ([8]; cisplatin combination, at 5 µM) of 48.4% and an inhibition [8, 34] of 22.9%. The inhibition ([8]; single agent, at 5 µM) was 62.7%, the inhibition ([9]; at 0.5 µM) was 21.7% (inactive) and the inhibition ([9]; cisplatin combo, at 5 µM) was 29.2%. It also gave an inhibition [9, 35] of 11.1%, an inhibition [9, 23] of 20.9% and an inhibition ([9]; single agent, at 5 µM) of 18.7%. The inhibition ([10]; at 0.5 µM) was 74.4% (inactive), the inhibition [10, 36] was 70.7% and the inhibition [10, 37] was 76.3%. The inhibition ([10]; single agent, at 0.05 µM) was 49.3% and the inhibition ([10]; single agent, at 5 µM) was 85.7%.

For `Oc1ccc2c3c1O[C@H]1[C@@H](O)CC[C@@]4(O)C(C2)N(CC2CCC2)CCC314` (some centres not stated), the period change [11] was -0.2 h (inactive).

In the case of `COc1cc([C@@H]2c3cc4c(cc3[C@H](O)[C@H]3COC(=O)[C@H]23)OCO4)cc(OC)c1O`, the inhibition ([12]; at 0.5 µM, stronger effect = higher value) is reported as -9.98% (inactive) and 8.43% (inactive), the inhibition ([12]; measured here: combination with BGB IC20, at 0.005 µM) is reported as -2.59% and -6.87% and the inhibition ([12]; measured here: combination with BGB IC40, at 0.005 µM) is reported as 7.46% and -20.3%. The inhibition [12, 38] was 35.2% and -17%, the inhibition ([12]; measured here: combination with cisplatin, at 0.5 µM, stronger effect = higher value) was -26% and 12.8% and the inhibition ([12]; measured here: combination with cisplatin, at 5 µM, stronger effect = higher value) was 48% and 29.7%. For the same compound, the inhibition ([13]; BGB combo, at 5 µM) was 64.5% and 57.8%, the inhibition ([13]; at 0.5 µM) was 76% (inactive) and 68.9% (inactive) and the inhibition ([13]; cisplatin combo, at 5 µM) was 60.1% and 62.6%. The inhibition [13, 36] was 66.9% and 60.4%, the inhibition [13, 37] was 69% and 58.6% and the inhibition ([13]; single agent, at 5 µM) was 77.6% and 81.6%. For the same compound, the inhibition ([14]; BGB IC20 combo, at 0.005 µM) was 12.7% and -7.66%, the inhibition ([14]; BGB IC40 combo, at 0.005 µM) was 1.81% and -7.75% and the inhibition ([14]; BGB IC40 combo, at 0.05 µM) was 4.84% and 20.6%. For the same compound, the inhibition ([14]; at 0.5 µM) was -16.8% (inactive) and -20% (inactive), the inhibition ([14]; cisplatin combo, at 0.05 µM) was 1.07% and 20.6% and the inhibition ([14]; cisplatin combo, at 0.5 µM) was -39.6% and -30.5%. For the same compound, the inhibition ([14]; cisplatin combo, at 5 µM) was -37.8% and -5.3%, the inhibition ([14]; measured here: 5 uM single agent, at 5 µM) was 0.691% and -3.02% and the inhibition ([15]; at 0.5 µM) was 4.95% (inactive) and 4.02% (inactive). For the same compound, the inhibition [15, 38] was -9.68% and 4.85%, the inhibition [15, 23] was -26.6% and 18% and the inhibition [15, 24] was 44.6% and 52.8%. For the same compound, the inhibition ([16]; at 0.5 µM) was 70% (inactive) and 60.4% (inactive), the inhibition ([16]; measured here: with BGB IC20, at 0.5 µM) was 56.9% and 41.3% and the inhibition ([16]; measured here: with BGB IC20, at 5 µM) was 58.2% and 51.8%. For the same compound, the inhibition ([16]; measured here: with cisplatin IC20, at 0.5 µM) was 60.9% and 54%, the inhibition ([16]; measured here: with cisplatin IC20, at 5 µM) was 70.5% and 80% and the inhibition ([16]; single agent, at 5 µM) was 87% and 84.5%. For the same compound, the inhibition ([1]; at 0.5 µM) was 57.9% (inactive) and 29.8% (inactive), the inhibition [1, 17] was 50.3% and 29.8% and the inhibition [1, 18] was 57.2% and 5.54%. For the same compound, the inhibition ([2]; at 0.5 µM) was 71.7% (inactive) and 69.2% (inactive), the inhibition [2, 19] was 61.9% and 65.3% and the inhibition [2, 20] was 71.7% and 65.8%. For the same compound, the inhibition ([3]; at 0.5 µM) was 44% (inactive) and 35.9% (inactive), the inhibition [3, 21] was -0.844% and 8.28% and the inhibition [3, 22] was 0.424% and -0.759%. The inhibition ([4]; at 0.5 µM) was 13.5% (inactive) and -0.16% (inactive), the inhibition [4, 23] was 23.7% and 7.38% and the inhibition [4, 24] was 37.2% and 35.6%. The inhibition ([5]; at 0.5 µM) was 56.1% (inactive) and 45.1% (inactive), the inhibition [5, 25] was 36% and 23.1% and the inhibition [5, 26] was 45.8% and 43.9%. The inhibition [5, 27] was 63.1% and 44.6%, the inhibition [5, 28] was 70.8% and 69% and the inhibition [6, 29] was 55.3% and 54.8%. The inhibition ([6]; at 0.5 µM) was 51.6% (inactive) and 46.7% (inactive), the inhibition [6, 30] was 64.1% and 63.1% and the inhibition ([7]; at 0.5 µM) was 69.7% (inactive) and 62.4% (inactive). For the same compound, the inhibition [7, 31] was 66.6% and 57.1%, the inhibition [7, 32] was 62.5% and 52.4% and the inhibition ([8]; at 0.5 µM) was 23.1% (inactive) and 7.97% (inactive). The inhibition [8, 33] was -0.605% and 4.61%, the inhibition ([8]; cisplatin combination, at 5 µM) was 43.4% and 22.5% and the inhibition [8, 34] was 7.15% and -9.48%. The inhibition ([8]; single agent, at 5 µM) was 73.2% and 24.9%, the inhibition ([9]; at 0.5 µM) was 6.51% (inactive) and -0.09% (inactive) and the inhibition ([9]; cisplatin combo, at 5 µM) was 39.6% and 46.7%. The inhibition [9, 35] was -8.85% and -7.39%, the inhibition [9, 23] was 22% and 15.3% and the inhibition ([9]; single agent, at 5 µM) was 43.2% and -3.33%. For the same compound, the inhibition ([10]; at 0.5 µM) was 56.5% (inactive) and 47% (inactive), the inhibition [10, 36] was 55% and 43.8% and the inhibition [10, 37] was 57.3% and 48.6%. The inhibition ([10]; single agent, at 0.05 µM) was -5.66% and 32.2% and the inhibition ([10]; single agent, at 5 µM) was 83% and 76.2%.
